# Reference: the supplement of paper PMC8728848
# About 410 targets per protein were measured; listed, in parts, are those with the strongest signals and a random draw of the rest.
# B1: EUL D1A (Oryza sativa) (protein)
# chain: MFGFGHHHNQAPAAPSDPNQIFKIFCRANENYCLTVRDSAVVLAPVNPKDEHQHWFKDMRFSTKVKDGEGMPAFALVNKATGLAVKHSLGQSHPVKLVPFNPEYEDASVLWTESKDVGKGFRCIRMVNNTRLNLDAFHGDKDHGGVRDGTTVVLWEWCKGDNQSWKILPWGPEAHSSSPGAATACTIGGVPVHTVRVFSAAGEDYCLTVRNGTACLAPKNPRDDYQHWIKDMRHSNKIRDEEGYPAFALVNKVTGEAIKHSTGQGHPVKLVPYNPEYQDESVLWTESKDVGKGFRCIRMVNNIYLNFDAFHGDKDHGGIHDGTEIVLWKWCEGDNQRWKILPWILEQKLISEEDLNSAVDHHHHHH
# Legend:
# Experiment in all cases: glycan array binding signal (z-score within array); higher = stronger binding
# Conditions in all cases: glycan notation: IUPAC condensed, linker removed
# Fuc(a1-2)Gal(b1-3)GalNAc = target: Fuc(a1-2)Gal(b1-3)GalNAc
# Outline: (§1)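 From the Consortium for Functional Glycomics database, 3228 arrays were curated, keeping only those whose protein sequence was available. Binding is given as a within-array Z-score averaged across arrays sharing a protein sequence and across linkers. Negative Z-scores can be read as non-binding.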
# [1] = target: Fuc(a1-2)Gal(b1-3)GlcNAc(b1-3)[Neu5Ac(a2-6)Gal(b1-4)GlcNAc(b1-6)]Gal(b1-4)Glc
# Outline: as §1
# [2] = target: Fuc(a1-2)Gal(b1-3)GlcNAc6S
# Outline: as §1
# [3] = target: Fuc(a1-2)Gal(b1-3)[Fuc(a1-4)]GlcNAc(b1-2)Man(a1-3)[Fuc(a1-2)Gal(b1-3)[Fuc(a1-4)]GlcNAc(b1-2)Man(a1-6)]Man(b1-4)GlcNAc(b1-4)[Fuc(a1-6)]GlcNAc(b1-4)[Fuc(a1-6)]GlcNAc
# Outline: as §1
# [4] = target: Fuc(a1-2)Gal(b1-3)[Fuc(a1-4)]GlcNAc(b1-3)[Gal(b1-4)GlcNAc(b1-6)]Gal(b1-4)Glc
# Outline: as §1
# [5] = target: Fuc(a1-2)[Gal(a1-3)]Gal(b1-3)GlcNAc(b1-2)Man(a1-3)[Fuc(a1-2)[Gal(a1-3)]Gal(b1-3)GlcNAc(b1-2)Man(a1-6)]Man(b1-4)GlcNAc(b1-4)GlcNAc
# Outline: as §1
# [6] = target: Fuc(a1-2)[Gal(a1-3)]Gal(b1-3)GlcNAc(b1-2)Man(a1-3)[Fuc(a1-2)[Gal(a1-3)]Gal(b1-3)GlcNAc(b1-2)Man(a1-6)]Man(b1-4)GlcNAc(b1-4)[Fuc(a1-6)]GlcNAc
# Outline: as §1
# [7] = target: Fuc(a1-2)[Gal(a1-3)]Gal(b1-3)GlcNAc(b1-3)GalNAc
# Outline: as §1
# [8] = target: Fuc(a1-2)[Gal(a1-3)]Gal(b1-4)GlcNAc(b1-2)Man(a1-3)[Fuc(a1-2)[Gal(a1-3)]Gal(b1-4)GlcNAc(b1-2)Man(a1-6)]Man(b1-4)GlcNAc(b1-4)[Fuc(a1-6)]GlcNAc
# Outline: as §1
# [9] = target: Fuc(a1-2)[GalNAc(a1-3)]Gal
# Outline: as §1
# [10] = target: Fuc(a1-2)[GalNAc(a1-3)]Gal(b1-3)GlcNAc(b1-3)GalNAc
# Outline: as §1
# [11] = target: Fuc(a1-2)[GalNAc(a1-4)]Gal(b1-4)GlcNAc
# Outline: as §1
# [12] = target: Fuc(a1-3)[Gal(b1-4)]Glc6S
# Outline: as §1
# Gal(a1-3)Gal(b1-4)GlcNAc = target: Gal(a1-3)Gal(b1-4)GlcNAc
# Outline: as §1
# Gal(b1-3)GalNAc(b1-3)Gal = target: Gal(b1-3)GalNAc(b1-3)Gal
# Outline: as §1
# [13] = target: Gal(b1-3)[Fuc(a1-4)]GlcNAc(b1-2)Man(a1-3)[Gal(b1-3)[Fuc(a1-4)]GlcNAc(b1-2)Man(a1-6)]Man(b1-4)GlcNAc(b1-4)[Fuc(a1-6)]GlcNAc
# Outline: as §1
# [14] = target: Gal(b1-4)GlcNAc(b1-3)Gal(b1-4)GlcNAc(b1-3)Gal(b1-4)GlcNAc(b1-2)Man(a1-3)[Gal(b1-4)GlcNAc(b1-3)Gal(b1-4)GlcNAc(b1-3)Gal(b1-4)GlcNAc(b1-2)Man(a1-6)]Man(b1-4)GlcNAc(b1-4)GlcNAc
# Outline: as §1
# [15] = target: Gal(b1-4)GlcNAc(b1-3)Gal(b1-4)GlcNAc(b1-3)Gal(b1-4)GlcNAc(b1-2)[Gal(b1-4)GlcNAc(b1-3)Gal(b1-4)GlcNAc(b1-3)Gal(b1-4)GlcNAc(b1-6)]Man(a1-6)[Gal(b1-4)GlcNAc(b1-3)Gal(b1-4)GlcNAc(b1-3)Gal(b1-4)GlcNAc(b1-2)Man(a1-3)]Man(b1-4)GlcNAc(b1-4)[Fuc(a1-6)]GlcNAc
# Outline: as §1
# [16] = target: Gal(b1-4)GlcNAc(b1-3)Gal(b1-4)GlcNAc(b1-3)Gal(b1-4)GlcNAc(b1-3)Gal(b1-4)GlcNAc(b1-2)Man(a1-3)[Gal(b1-4)GlcNAc(b1-3)Gal(b1-4)GlcNAc(b1-3)Gal(b1-4)GlcNAc(b1-3)Gal(b1-4)GlcNAc(b1-2)Man(a1-6)]Man(b1-4)GlcNAc(b1-4)GlcNAc
# Outline: as §1
# [17] = target: Gal(b1-4)GlcNAc(b1-3)Gal(b1-4)GlcNAc(b1-3)Gal(b1-4)GlcNAc(b1-3)Gal(b1-4)GlcNAc(b1-2)[Gal(b1-4)GlcNAc(b1-3)Gal(b1-4)GlcNAc(b1-3)Gal(b1-4)GlcNAc(b1-3)Gal(b1-4)GlcNAc(b1-6)]Man(a1-6)[Gal(b1-4)GlcNAc(b1-3)Gal(b1-4)GlcNAc(b1-3)Gal(b1-4)GlcNAc(b1-3)Gal(b1-4)GlcNAc(b1-2)Man(a1-3)]Man(b1-4)GlcNAc(b1-4)[Fuc(a1-6)]GlcNAc
# Outline: as §1
# [18] = target: Gal(b1-4)GlcNAc(b1-3)Gal(b1-4)GlcNAc(b1-6)[Gal(b1-3)]GalNAc
# Outline: as §1
# [19] = target: Gal(b1-4)GlcNAc(b1-3)Gal(b1-4)[Fuc(a1-3)]GlcNAc(b1-3)Gal(b1-4)[Fuc(a1-3)]GlcNAc
# Outline: as §1
# [20] = target: Gal(b1-4)GlcNAc(b1-6)GalNAc
# Outline: as §1
# [21] = target: Gal3S(b1-4)[Fuc(a1-3)]Glc6S
# Outline: as §1
# Gal6S(b1-4)GlcNAc = target: Gal6S(b1-4)GlcNAc
# Outline: as §1
# [22] = target: GalNAc(b1-3)Gal(a1-4)Gal(b1-4)GlcNAc(b1-3)Gal(b1-4)Glc
# Outline: as §1
# [23] = target: GlcNAc(a1-4)Gal(b1-4)GalNAc
# Outline: as §1
# [24] = target: GlcNAc(a1-6)Gal(b1-4)GlcNAc
# Outline: as §1
# [25] = target: GlcNAc(b1-2)Man(a1-3)[GlcNAc(b1-2)Man(a1-6)]Man(b1-4)GlcNAc(b1-4)[Fuc(a1-6)]GlcNAc
# Outline: as §1
# [26] = target: GlcNAc(b1-3)Gal(b1-4)GlcNAc(b1-3)Gal(b1-4)GlcNAc(b1-3)Gal(b1-4)GlcNAc(b1-3)Gal(b1-4)GlcNAc(b1-2)Man(a1-3)[GlcNAc(b1-3)Gal(b1-4)GlcNAc(b1-3)Gal(b1-4)GlcNAc(b1-3)Gal(b1-4)GlcNAc(b1-3)Gal(b1-4)GlcNAc(b1-2)Man(a1-6)]Man(b1-4)GlcNAc(b1-4)[Fuc(a1-6)]GlcNAc
# Outline: as §1
# [27] = target: GlcNAc(b1-4)Gal(b1-4)GlcNAc
# Outline: as §1
# [28] = target: GlcNAc(b1-4)GlcNAc(b1-4)GlcNAc(b1-4)GlcNAc(b1-4)GlcNAc
# Outline: as §1
# [29] = target: Man(a1-2)Man(a1-6)[Man(a1-3)]Man(a1-6)[Man(a1-2)Man(a1-2)Man(a1-3)]Man
# Outline: as §1
# [30] = target: Man(a1-3)[Man(a1-6)]Man(a1-6)[Man(a1-3)]Man
# Outline: as §1
# [31] = target: Neu5Ac(a2-3)Gal(b1-3)GalNAc
# Outline: as §1
# [32] = target: Neu5Ac(a2-3)Gal(b1-3)GalNAc6S
# Outline: as §1
# [33] = target: Neu5Ac(a2-3)Gal(b1-3)GlcNAc(b1-6)GalNAc
# Outline: as §1
# [34] = target: Neu5Ac(a2-3)Gal(b1-4)GlcNAc(b1-6)[Neu5Ac(a2-3)Gal(b1-3)]GalNAc
# Outline: as §1
# [35] = target: Neu5Ac(a2-3)Gal6S(b1-4)[Fuc(a1-3)]GlcNAc
# Outline: as §1
# [36] = target: Neu5Ac(a2-6)Gal(b1-4)GlcNAc(b1-2)Man(a1-6)[GlcNAc(b1-2)Man(a1-3)]Man(b1-4)GlcNAc(b1-4)GlcNAc
# Outline: as §1
# [37] = target: Neu5Ac(a2-6)Gal(b1-4)GlcNAc(b1-6)[Gal(b1-3)]GalNAc
# Outline: as §1
# [38] = target: Neu5Ac(a2-8)Neu5Ac(a2-3)Gal(b1-3)GalNAc(b1-4)[Neu5Ac(a2-8)Neu5Ac(a2-3)]Gal(b1-4)Glc
# Outline: as §1
# [39] = target: Neu5Ac9Ac(a2-3)Gal(b1-3)GlcNAc
# Outline: as §1
# [40] = target: Neu5Ac9Ac(a2-6)Gal(b1-4)GlcNAc
# Outline: as §1
# [41] = target: Neu5Gc(a2-3)Gal(b1-3)[Fuc(a1-4)]GlcNAc
# Outline: as §1
# [42] = target: Neu5Gc(a2-8)Neu5Gc(a2-6)Gal(b1-4)GlcNAc
# Outline: as §1
binder,measurement,setting,value
B1,glycan array binding signal (z-score),Fuc(a1-2)Gal(b1-3)GalNAc,-0.934
same,glycan array binding signal (z-score),[1],-0.444
same,glycan array binding signal (z-score),[2],0.203
same,glycan array binding signal (z-score),[3],2.92
same,glycan array binding signal (z-score),[4],1.23
same,glycan array binding signal (z-score),[5],0.066
same,glycan array binding signal (z-score),[6],-1.06
same,glycan array binding signal (z-score),[7],-0.79
same,glycan array binding signal (z-score),[8],0.315
same,glycan array binding signal (z-score),[9],-0.299
same,glycan array binding signal (z-score),[10],0.318
same,glycan array binding signal (z-score),[11],-0.759
same,glycan array binding signal (z-score),[12],1.6
same,glycan array binding signal (z-score),Gal(a1-3)Gal(b1-4)GlcNAc,-0.8
same,glycan array binding signal (z-score),Gal(b1-3)GalNAc(b1-3)Gal,-0.437
same,glycan array binding signal (z-score),[13],0.658
same,glycan array binding signal (z-score),[14],2.18
same,glycan array binding signal (z-score),[15],2.54
same,glycan array binding signal (z-score),[16],2.32
same,glycan array binding signal (z-score),[17],2.71
same,glycan array binding signal (z-score),[18],2.71
same,glycan array binding signal (z-score),[19],-0.649
same,glycan array binding signal (z-score),[20],0.031
same,glycan array binding signal (z-score),[21],2.51
same,glycan array binding signal (z-score),Gal6S(b1-4)GlcNAc,-0.407
same,glycan array binding signal (z-score),[22],-0.333
same,glycan array binding signal (z-score),[23],-0.573
same,glycan array binding signal (z-score),[24],2.67
same,glycan array binding signal (z-score),[25],2.33
same,glycan array binding signal (z-score),[26],1.58
same,glycan array binding signal (z-score),[27],-1.13
same,glycan array binding signal (z-score),[28],0.586
same,glycan array binding signal (z-score),[29],2.83
same,glycan array binding signal (z-score),[30],-0.067
same,glycan array binding signal (z-score),[31],-0.87
same,glycan array binding signal (z-score),[32],2.32
same,glycan array binding signal (z-score),[33],-1.15
same,glycan array binding signal (z-score),[34],2.69
same,glycan array binding signal (z-score),[35],-0.714
same,glycan array binding signal (z-score),[36],1.83
same,glycan array binding signal (z-score),[37],-0.319
same,glycan array binding signal (z-score),[38],0.293
same,glycan array binding signal (z-score),[39],-0.59
same,glycan array binding signal (z-score),[40],-0.088
same,glycan array binding signal (z-score),[41],0.008
same,glycan array binding signal (z-score),[42],-0.137
